Hits are enriched below; roughly 1.3% of the tested compounds scored in any of these assays.
12-LOX inh – blocks human arachidonate 12S-lipoxygenase. P18054. purified 12hLO, xylenol orange hydroperoxide absorbance. Potency, µM (highest dose often 108 µM), for inactives: top-dose activity change, negative = inhibition, hits mostly inhibitors. 580,000 compounds, 1.1% hits; also: % is scaled to controls: 0 for no effect and ±100 for the full control effect
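Hydroperoxide product was detected by ferrous iron/xylenol orange as the 573 to 405 nm absorbance ratio. Arachidonic acid at 40 uM (final) was turned over for 30 min at room temperature by 150 nM human 12hLO, pH 7.0 Hepes buffer, after 15 min compound preincubation.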
EPAC2 antag – antagonists of human EPAC2 | Potency, µM (doses to about 114 µM), inactives show at the top dose activity, negative = inhibition, hits mostly inhibitors | 360,000 compounds, 0.18% hits | AID 720708 | EPAC2 GEF exchange of Rap1B-BODIPY-GDP, fluorescence; also: % is scaled to controls: 0 for no effect and ±100 for the full control effect; nearly all actives have a fitted effect of over 45% in size
EPAC2 ag – EPAC2 (human) agonism; Potency, µM (highest dose often 154 µM), without a hit: top-dose activation, most hits filed as activators; AID 720711; EPAC2 activation, biochemical qHTS; response scale: 100% = 6.5 mM cAMP response; 360,000 compounds, 0.079% hits; also: nearly all actives have a fitted effect of over 50% in size
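Setup: EPAC2 100 nM, labeled Rap1B complex 250 nM, free GDP 50 uM. Compound titrations pinned in, brief spin, 5 min room temperature incubation. Kinetic fluorescence read over 30 min, normalized to 6.5 mM cAMP.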
EPAC1 agonist – agonists of human EPAC1; O95398; AID 720707; EPAC1 agonist qHTS, biochemical assay; response scale: 100% = response to 6.5 mM cAMP; 360,000 compounds, 0.073% hits; Potency, µM (series often up to 154 µM), inactives show at the highest dose activation, most hits filed as activators; also: nearly all actives have a fitted effect of over 60% in size
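Nucleotide exchange assay: 100 nM EPAC1 with 250 nM Rap1B loaded with BODIPY-GDP and 50 uM GDP, room temperature. Fluorescence (480/540 nm) read every 5 min for 30 min; signal change normalized to 6.5 mM cAMP as full agonist.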
USP1-UAF1 inh – inhibitors of human USP1/UAF1 deubiquitinase | O94782 | recombinant USP1/UAF1, Ub-Rhodamine cleavage fluorescence | Potency, µM (doses to about 57.1 µM), for the others: at the top dose activity change, negative = inhibition, actives largely listed as inhibitors | 390,000 compounds, 0.23% hits | AID 743255; also: % is scaled to controls: 0 for no effect and ±100 for the full control effect; nearly all actives have a fitted effect of over 60% in size
Target sequence (O94782 whole entry, looked up): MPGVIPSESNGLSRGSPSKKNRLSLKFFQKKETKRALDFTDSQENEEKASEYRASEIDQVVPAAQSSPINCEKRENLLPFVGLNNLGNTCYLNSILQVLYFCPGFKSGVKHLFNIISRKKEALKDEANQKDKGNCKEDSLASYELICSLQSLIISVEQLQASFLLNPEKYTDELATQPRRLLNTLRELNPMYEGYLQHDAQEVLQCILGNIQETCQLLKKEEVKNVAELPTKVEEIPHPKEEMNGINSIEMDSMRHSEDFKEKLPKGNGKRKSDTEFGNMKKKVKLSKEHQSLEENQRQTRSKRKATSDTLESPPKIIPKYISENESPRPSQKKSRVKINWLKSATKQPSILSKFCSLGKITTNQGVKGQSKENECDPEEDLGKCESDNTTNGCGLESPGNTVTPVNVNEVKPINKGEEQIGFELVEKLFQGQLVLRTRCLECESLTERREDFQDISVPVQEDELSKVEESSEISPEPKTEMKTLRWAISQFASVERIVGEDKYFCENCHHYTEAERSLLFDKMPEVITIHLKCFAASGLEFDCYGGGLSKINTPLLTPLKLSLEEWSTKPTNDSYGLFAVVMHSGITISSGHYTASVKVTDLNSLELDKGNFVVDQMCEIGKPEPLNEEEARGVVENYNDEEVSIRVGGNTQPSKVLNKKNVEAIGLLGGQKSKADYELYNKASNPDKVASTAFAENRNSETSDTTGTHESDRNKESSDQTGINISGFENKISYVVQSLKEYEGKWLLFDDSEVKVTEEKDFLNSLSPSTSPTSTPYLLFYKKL
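In this screen, compounds sit with the deubiquitinase complex (1nM) for 15 min at room temperature before Ub-Rho is added at 150nM final. Fluorescence rise is then followed for 6 reads every 60 seconds.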
EPAC1 antagonist – EPAC1 (human) antagonism; O95398; EPAC1 GEF assay, Rap1b-BODIPY-GDP exchange fluorescence; Potency, µM (titrated, usually from 115 µM), without a hit: at the highest dose activity change, negative = inhibition, most hits filed as inhibitors; 360,000 compounds, 0.14% hits; AID 720709;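 also: plate controls were vehicle for no effect and positive control for full effect; nearly all actives have a fitted effect of over 50% in size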
* = called active by the depositor; ? = inconclusive; · = no result shown; ! = not active in a repeat; [ ] = remark or other dose. Calls follow the shape of the dose curve; as a rule, active = well fitted curve in the direction sought with a large enough effect; inconclusive = small, poorly fitted or top-dose-only effect, or another doubt; inactive = no such curve, though single readings can be large; an effect the other way counts as inactive or inconclusive. Potency is read from the fitted curve at half-maximal effect.

SMILES	12-LOX inh	EPAC2 antag	EPAC2 ag	EPAC1 agonist	USP1-UAF1 inh	EPAC1 antagonist
O=S1(=O)NC2(CCCN(Cc3ccc(Cl)cc3)C2)COc2ccccc21 (centres undefined)	2%[6.33 µM]	·	·	·	·	·
CC(NC(=O)Nc1ccc(O)cc1)(C(F)(F)F)C(F)(F)F	-41%	?	-19%	-2%	?	79µM*
O=C1C=C(O)c2[nH]c(=O)ccc2C1=O	-52%	-18%	-1%	-3%	25µM*	-24%
Cc1nc2ccccc2cc1C(=O)O	7.9µM*!	-4%	1%	5%	5%	4%
Cn1c(=O)c2c(nc(NCCO)n2Cc2ccc(Cl)cc2Cl)n(C)c1=O	-5%	·	·	·	·	·
CC(NC(=O)CCc1ccc(C#N)cc1)c1cccs1 (centres undefined)	21%	·	·	·	·	·
Cc1cccc(OCCN(C)C(C)c2nc3ccccc3c(=O)[nH]2)c1 (centres undefined)	15%	·	·	·	·	·
Cc1ccc(OCC(=O)N2CCC(NC(=O)c3ccccc3)CC2)c(C)c1	0%	·	·	·	·	·
CN(Cc1ccccc1)C(=O)CN1CCN(S(=O)(=O)c2ccc(Cl)c(Cl)c2)CC1	?	-28%	11%	11%	-22%	-2%
COc1nccnc1NS(=O)(=O)c1ccc(NC(=S)NC(=O)/C=C/c2ccc(F)cc2)cc1	13µM*	-17%	12%	15%	-11%	-15%
COC(=O)c1ccc2nc(-c3ccco3)c(Cc3cccc(Cl)c3)n2c1	16µM*	8%	3%	1%	·	-1%
N#C/C(=C\c1ccc(C(=O)O)cc1)c1nc2sc3c(c2c(=O)[nH]1)CCCC3	?	158%	56µM*	32µM*	?	206%
CCC(=O)Oc1ccc2c(C)c(Cc3ccccc3)c(=O)oc2c1C	-28%	·	·	·	·	·
COc1ccc(S(=O)(=O)N2CCN(C(=O)C3COc4ccccc4O3)CC2)cc1 (centres undefined)	40µM*	4%	2%	-1%	-10%	-14%
COc1cccc(-n2cnnc2SC(C)C(=O)Nc2ccc(C(C)C)cc2)c1 (centres undefined)	7%	·	·	·	·	·
CSc1oc(-c2ccco2)nc1S(=O)(=O)c1ccc(C)cc1	?	-17%	5%	3%	-14%	-4%
Cc1nc(-c2ccccc2)sc1-c1ccccc1	-13%	·	·	·	·	·
CCOc1ccc(NC(=S)NCCCc2ccccc2)cc1	?	-5%	15%	19%	-13%	-9%
CCc1ccc(Nc2n[n+](-c3ccccc3)c(-c3ccc(N(CC)CC)cc3)s2)cc1	40µM*	12%	?	-5%	?	8%
Cc1ccc(-c2cc(C(=O)NN3CCOCC3)c3cc(Br)ccc3n2)o1	?	6%	3%	0%	-1%	6%
Cc1noc(-c2ccc(OC3CN(C(=O)CCCc4ccccc4)C3)cc2)n1	26%	·	·	·	·	·
O=Cc1c(-c2ccccc2)[nH]c2ccccc12	-7%	·	·	·	·	·
COc1ccc(NS(=O)(=O)c2ccc(NC(=S)NC(=O)c3cccnc3)cc2)nn1	?	8%	3%	-5%	-11%	-13%
O=C(COc1ccccc1Cl)Nc1cccc(S(=O)(=O)NC2=NCCCCC2)c1	-16%	-4%	3%	126µM*	-7%	-13%
CCn1c(CSCc2ccc(Cl)cc2)n[nH]c1=S	?	-4%	4%	0%	-6%	14%
SMILES	12-LOX inh	EPAC2 antag	EPAC2 ag	EPAC1 agonist	USP1-UAF1 inh	EPAC1 antagonist
CCc1cccc(Nc2nc(CSc3ccc(Cl)cc3)nc3sc4c(c23)CCC4)c1	27%	·	·	·	·	·
Clc1cccc(N/N=C/C(Br)=C/c2ccccc2)c1	11µM*	·	·	·	·	·
CC(C)(C)c1ccc(CC/C=N/O)cc1	11µM*	·	·	·	·	·
O=C(COC(=O)c1ccc(F)c([N+](=O)[O-])c1)Nc1ccc2c(c1)OC1(CCCCC1)O2	-3%	·	·	·	·	·
O=S(=O)(c1ccc2c(c1)OCCO2)c1nc(-c2ccccc2)oc1NCCN1CCOCC1	25µM*	·	·	·	·	·
Cc1ccc(Cn2cccc(NS(C)(=O)=O)c2=O)cc1	7.1µM*	7%	9%	2%	-20%	0%
N#Cc1c(N)n[nH]c1CCCNC(=O)c1cc(-c2ccco2)nc2ccccc12	20µM*	·	·	·	·	·
CCOC(=O)/C(C#N)=C/N=CN(C)C	12%	·	·	·	·	·
N#Cc1cc2c([nH]c1=S)CCCC2	14µM*	8%	5%	14%	-7%	4%
CN(C)CCNc1oc(-c2ccc(S(=O)(=O)N3CCOCC3)cc2)nc1C#N	49%	·	·	·	·	·
O=C1CN(Cc2ccc(-c3cc(F)cc(F)c3)cc2)CCN1c1nccc(Cl)n1	29%	·	·	·	·	·
O=C(Nc1cccnc1)c1cc(Br)c(Br)s1	20µM*	10%	6%	3%	-19%	17%
CCc1cccc(CC)c1N1C(=O)COCC1=O	6%	4%	-3%	-10%	-14%	-1%
CC(C)OP(=O)(OC(C)C)C1(NS(=O)(=O)c2ccc(Cl)cc2)C=C(Cl)C(=O)C(Cl)=C1	?	40µM*	1%	-19%	-19%	-20%
CC(C)S(=O)(=O)N1CC(Oc2ccc(-c3noc(-c4cccnc4)n3)cc2)C1	-4%	·	·	·	·	·
O=C1C(=Cc2ccco2)CCC1=Cc1ccco1	35µM*	-3%	16%	10%	?	?
CNc1nc(-c2c[nH]c3ccccc23)cs1	?	-1%	1%	11%	-15%	-6%
Cc1cc(=O)[nH]c(SCC(=O)c2ccc(O)c(O)c2)n1	4.5µM*	-4%	0%	2%	-15%	-14%
CC(OC(=O)Cn1[nH]c(=O)c2ccccc2c1=O)C(=O)Nc1cccc(Cl)c1Cl (centres undefined)	-9%	·	·	·	·	·
CCCC(=O)Nc1nn2c(-c3ccccc3)nnc2s1	-9%	·	·	·	·	·
CCN1C(=O)[C@H]2[C@@H](c3ccc(SC4CCCCC4)c(OC)c3)N3CCCC[C@@]3(C(=O)OC)[C@H]2C1=O	-19%	-5%	2%	-13%	?	-11%
CCSc1nnc2n(C)c(=O)c3c(n12)-c1ccccc1CC31CCCCC1	1%	·	·	·	·	·
S=C(NCCSCc1c(Cl)cccc1Cl)Nc1ccccc1	35µM*	-1%[57.1 µM]	28%	19%	-10%	13%
CCNc1ccc(Br)cc(C(=O)/C=C/c2ccccc2Cl)c1=O	8.9µM*	15%	2%	5%	28µM*	-24%
Cc1ccc(S(=O)(=O)NN2C(=O)/C(=C/c3cccc(F)c3)SC2=S)cc1	?	32µM*	-8%	-3%	-27%	?
CCCNC(=O)CN1CCN(c2ccc(NC(=O)c3ccc(OC)cc3)cc2C(=O)O)CC1	?	·	·	·	-24%	·
CCN1C(=O)[C@H]2[C@@H](c3ccc(-c4ccc(Cl)c(Cl)c4)cc3)N[C@@](C)(C(=O)OC)[C@H]2C1=O	40µM*	-10%	9%	-19%	-2%	-10%
CC(=O)C1=C(C)NC(SCC(=O)c2ccccc2)=C(C#N)C1CC(C)C (centres undefined)	7.9µM*	11%	15%	6%	-18%	-6%
CCN(CCC#N)Cc1ccc(Br)s1	0%	·	·	·	·	·

Screening results from PubChem BioAssay.
